This is a sample that favours compounds with a hit; in the whole collection about 3.6% have one here.
Anthrax LF prot: Bacillus anthracis LF protease inhibitors, primary screen, biochemical, multiplex microsphere, MLPCN library | AID 588501, 2011 | multiplex microsphere protease cleavage assay | inhibition, % at 10 µM | 0.12% of 360,000 active | Lethal factor (Bacillus anthracis), P15917
BoNT A protease: BoNT/A light chain protease inhibitors, primary screen, biochemical, flow cytometry, MLPCN library; Botulinum neurotoxin type A light chain protease (Clostridium botulinum A str. ATCC 3502); multiplex microsphere protease substrate cleavage; inhibition, % at 10 µM; 0.17% of 360,000 active; AID 588499, 2011
Bead autofluor: compound fluorescence in toxin protease inhibitor counterscreen; compound autofluorescence counterscreen, microsphere flow cytometry; active compounds read high; fluorescence intensity (no concentration beside the values); 3.1% of 360,000 active; AID 624483; in the data active means fluorescence intensity above about 16000; inconclusive means no clear call, values can overlap the other calls
BoNT F protease: BoNT/F light chain protease inhibitors, primary screen, biochemical, flow cytometry, MLPCN library; Botulinum neurotoxin type F light chain protease (Clostridium botulinum); Multiplex microsphere protease cleavage assay; inhibition, % at 10 µM; 0.22% of 360,000 active; AID 588497, 2011; in the data active means inhibition above about 35%, passing the limit was not always enough; inconclusive means no clear call, values can overlap the other calls
MazF activator: activators of E. coli MazEF toxin-antitoxin RNase, primary screen, biochemical, fluorescence, uHTS; Endoribonuclease toxin MazF (Escherichia coli (strain K12)), P0AE70; FAM/BHQ RNA-DNA oligo cleavage fluorescence, 5 h; activation, % at 20 µM; 0.32% of 350,000 active; AID 504720, 2011; in the data active means activation above about 50%
Target sequence (P0AE70 whole entry, looked up): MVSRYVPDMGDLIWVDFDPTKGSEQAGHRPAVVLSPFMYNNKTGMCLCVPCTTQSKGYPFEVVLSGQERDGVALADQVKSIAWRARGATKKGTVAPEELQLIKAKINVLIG
Of the large screens only hits and unclear results are named; the others gave an inactive call. Unless noted, no stated cut-off is given here; in the data, active means inhibition above about 30%; inconclusive means no clear call, values can overlap the other calls; inactive means below that.

N#Cc1ccc(CN2CCN(C(=O)c3ccccc3)CC2)c(Cl)c1	BoNT A protease inconclusive, Bead autofluor 21609
O=C(/C=C/c1ccc(Cl)cc1)NCCc1ccccc1	none
Clc1ccc(-n2c(SCc3nc4ccccc4[nH]3)nnc2-c2ccncc2)cc1	Bead autofluor 21021
N#Cc1cnc2nc(SCc3ccccc3)nn2c1	none
CCCCc1cc(=O)oc2cc(C)cc(OCC(=O)O)c12	BoNT A protease inconclusive, Bead autofluor 21248
Cc1cccc(-c2nnc(C(C)Nc3cccc(C(=O)NC4CC4)c3)o2)c1 (stereo not given)	none
COc1cccc(NC(=O)Nc2cc(Cl)ccc2C)c1	none
O=c1c2c([nH]c3ccccc13)CCCCCC2	BoNT A protease inconclusive, Bead autofluor 22192
Cc1ccc2[nH]c(=O)c(C(c3nnnn3C(C)(C)C)N3CCN(C(=O)c4ccco4)CC3)cc2c1 (stereo not given)	none
CN(c1ccccc1)S(=O)(=O)c1cccc(NC(=O)CN2CCCc3ccccc32)c1	Bead autofluor 20032
CC(C)NC(=O)c1cccc(Cn2cc(Cl)cn2)c1	Bead autofluor 22543
O=C(NCc1ccc(F)cc1)c1cc(-c2ccco2)on1	Bead autofluor 23399
COc1ccccc1OCC(=O)Nc1ccc(Cl)cc1	BoNT A protease inconclusive, Bead autofluor 23170
Cc1ccccc1NC(=O)c1cccc(N2C(=O)C3CCC(C)CC3C2=O)c1 (stereo not given)	none
COc1ccc(OCC(=O)Nc2cccc(OC)c2)cc1	Bead autofluor 17719
CCN(C(=O)CSc1nc2nc(C)cc(C)n2n1)c1cccc(C)c1	Bead autofluor 16126
Cc1ccc(OCCC(=O)OC(C)C(=O)NC2CC2)cc1 (stereo not given)	none
CCC(=O)N(CCc1ccccc1)Cc1cc2cc3c(cc2[nH]c1=O)OCO3	Bead autofluor 21744
CN(c1ccccc1)S(=O)(=O)c1cccc(NC(=O)c2ccc(Cl)c([N+](=O)[O-])c2)c1	none
O=C(CSc1nc2ccccc2c(=O)n1NC(=O)Cc1ccccc1)NCc1ccccc1	Bead autofluor 23372
CN1OC[C@@H]2CN(C(=O)C(C)(C)C)[C@H](c3cccc(Br)c3)C[C@@H]21	MazF activator 53
Cc1ccc(NC(=O)CC(O)(C(F)(F)F)C(F)(F)F)cc1	BoNT A protease inconclusive, Bead autofluor 22690
Cc1ccc(S(=O)(=O)CS(=O)(=O)c2ccc(C)cc2)cc1	none
C=CCSC1=N/C(=C\c2cc(OC)c3c(c2)OCO3)C(=O)S1	MazF activator 518
CC(OC(=O)c1cccc(S(=O)(=O)N(C)C)c1)C(=O)NCC(=O)Nc1ccc(F)c(F)c1F (stereo not given)	Bead autofluor inconclusive
CCOc1ccc(C2C(C#N)=C(N)N3C(=C2C#N)Sc2ccccc23)cc1 (stereo not given)	MazF activator 100
COc1cc(C(C(=O)NC2CCCC2)N(CCO)C(=O)Cn2nnc(-c3ccc(C)o3)n2)ccc1O (stereo not given)	none
CCC(C)NC(=O)CCNS(=O)(=O)c1ccc(Br)cc1 (stereo not given)	Bead autofluor 21722
CN(C)S(=O)(=O)c1ccc(C(=O)NNC(=O)C2COc3ccccc3O2)cc1 (stereo not given)	none
CCn1c(=O)c(C(=O)NCc2ccccc2Cl)c(O)c2ccccc21	none
COCCCn1c(SCC(=O)N2CCCCC2C)nnc1-c1ccco1 (stereo not given)	Bead autofluor 16205
CC(NC(=O)c1ccncc1)C(C)(C)C (stereo not given)	Bead autofluor 21180
CC(=O)Nc1ccc(NC(=O)C2CCCN(c3ncccn3)C2)cc1 (stereo not given)	none
Cc1cccc(CSc2nnc(N)n2-c2ccccc2)c1	Bead autofluor 22675
Cc1nc(N)ncc1CCC1OCCO1	none
CCN1c2ccccc2NC2C1C(C(C)=O)C(=O)N2c1ccc(Cl)cc1 (stereo not given)	Bead autofluor 19587
COc1cccc(NC(=O)CCC(=O)N2CC(C)Oc3ccc(C)cc32)c1 (stereo not given)	none
Cc1ccc(S(=O)(=O)N(CC(=O)N2CCN(c3ccccc3F)CC2)C2CCCCC2)cc1	Bead autofluor 20732
CCC1(C)Cc2ccccc2-c2nc(NCCO)n(-c3ccc(C)cc3)c(=O)c21 (stereo not given)	none
COc1cc(CNn2nnnc2N)cc(Br)c1OCC(=O)NC(C)(C)C	none
CC1(C)NC(=O)N(CCSc2ccc(Cl)cc2)C1=O	Bead autofluor 19822
CCCCN(CCCC)CCCNC(=O)CC1Oc2ccc(C)cc2NC1=O (stereo not given)	Bead autofluor 23832
COc1ccc(C(=O)Nn2c(SCC(=O)NCc3ccccc3)nc3ccccc3c2=O)cc1	none
Cc1nc(-c2cccc(NS(C)(=O)=O)c2)cs1	Bead autofluor inconclusive
CC(C)(C)c1ccc(C(=O)c2c[nH]c(C(=O)NCCCn3ccnc3)c2)cc1	BoNT A protease inconclusive, Bead autofluor 24832
O=c1c2ccccc2nc(-c2ccccc2)n1-c1cccnc1	BoNT A protease inconclusive, Bead autofluor 22832
Cc1ccc(-n2nc(C(=O)c3ccccc3)n3c(=O)c(Cc4ccccc4)nnc23)cc1	none
COc1cccc(NC(=O)CSc2nc3ccccc3c(=O)n2CCCC(=O)N2CCCC2)c1	BoNT A protease inconclusive, Bead autofluor 23337
COc1cccc(C(=O)Nn2cnnc2)c1OC	BoNT F protease inconclusive
COc1c2c(c(CCC(=O)O)c3c1C=CC(C)(C)O3)OC(C)(C)C=C2	none
CCCCSc1nc(NCc2ccco2)c2c3c(sc2n1)COC(C)(C)C3	Bead autofluor 16223
Cc1ccc2oc3c(c(=O)c2c1)C(c1cccc(Br)c1)N(Cc1ccco1)C3=O (stereo not given)	Bead autofluor 18391
Fc1ccc(-c2ccnc3nc(-n4cccc4)nn23)cc1	none
CCn1c(SCc2nc3ccccc3[nH]2)nnc1-c1cccs1	BoNT A protease inconclusive, Bead autofluor 21099
Cc1ccc(S(=O)(=O)Nc2cc(=O)[nH]c(SCC(=O)Nc3cccc(C)c3)n2)cc1	none
CCOC(=O)c1cccc(NC(=O)CN(c2ccc(OC)cc2)S(=O)(=O)c2c(C)noc2C)c1	Bead autofluor 20239
Cc1cc2oc(C(=O)N(Cc3ccccc3)C3CCS(=O)(=O)C3)cc(=O)c2cc1Cl (stereo not given)	Bead autofluor 19953
CC(C)(CNC(=O)c1ccc(NS(=O)(=O)c2ccc(Br)cc2)cc1)N1CCOCC1	none
COc1ccc(C(=O)NCC(=O)OCc2nc(N)nc(Nc3ccccc3C)n2)cc1	none
O=C(NC1CCCC1)c1cc2nc(-c3ccccc3)cc(-c3ccccc3)n2n1	none
Cc1ccc2[nH]c(=O)c(CN(CCCN3CCOCC3)C(=O)NC3CCCCC3)cc2c1	BoNT A protease inconclusive, Bead autofluor 22874
O=C1OCC(Cn2c3ccccc3c3ccccc32)O1 (stereo not given)	Bead autofluor 23400

High-throughput results as filed in PubChem.
